# From PubChem BioAssay (EPA / NIEHS)
# Results filed as inconclusive are left out. Calls of active or inactive are those of the source. The calls were made as follows, unless noted: active = hit-call score of the fitted dose curve at least 0.9, where 1 is the maximum; inactive = score below 0.9.
# Key:
# [1] = biological target: Glucocorticoid receptor (Homo sapiens) (UniProt P04150); experiment: ATG_GR_TRANS: Attagene TRANS-FACTORIAL HepG2 Assay for human Glucocorticoid Receptor (GR) (AID 2282978; active = hit-call score of the fitted dose curve at least 0.9, where 1 is the maximum;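 also: activators score as hits since higher reporter transcript over DMSO is fitted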); conditions: HepG2 Attagene TRANS GR reporter, mRNA transcription
# In short: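 HepG2 cells transiently transfected with GAL4-UAS reporter units and exogenous GR-Gal4 chimera, dosed 24 h. Reporter mRNA by RT-PCR, FAM labeling, HpaI digest and capillary electrophoresis; gain-of-signal fit versus DMSO.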
# [2] = biological target: Hepatocyte nuclear factor 4-alpha (Homo sapiens) (UniProt P41235); experiment: ATG_HNF4a_TRANS: Attagene TRANS-FACTORIAL HepG2 Assay for human Hepatocyte Nuclear Factor 4 alpha (HNF4a) (AID 2282982; active = hit-call score of the fitted dose curve at least 0.9, where 1 is the maximum); conditions: HepG2 HNF4a transactivation reporter, mRNA readout
# In short: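 Cells used were human HepG2, transiently carrying GAL4-UAS reporter units read out against exogenous NR-GAL4 chimeras. Reporter transcript levels after 24 h dosing were quantified by fluorescent RT-PCR and capillary electrophoresis.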
# [3] = ATG_M_06_TRANS: Attagene TRANS-FACTORIAL HepG2 Assay for M06 Transcription Factor (Internal Marker) (AID 2282983; active = hit-call score of the fitted dose curve at least 0.9, where 1 is the maximum); conditions: HepG2 Attagene TRANS M06 internal marker reporter
# In short: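 Internal-marker background readout from a multiplexed TRANS reporter system in HepG2; 24 h dosing; mRNA induction quantified by RT-PCR plus capillary electrophoresis fluorescence; DMSO as negative control and baseline.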
# [4] = biological target: Nuclear receptor subfamily 4 group A member 2 (Homo sapiens) (UniProt P43354); experiment: ATG_NURR1_TRANS: Attagene TRANS-FACTORIAL HepG2 Assay for human Nuclear Receptor Related Protein 1 (NURR1) (AID 2282985; active = hit-call score of the fitted dose curve at least 0.9, where 1 is the maximum); conditions: HepG2 Attagene TRANS reporter, mRNA readout
# In short: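 After 24 h chemical dosing, total RNA from transiently transfected HepG2 cells was reverse-transcribed and reporter cDNA PCR-amplified, FAM-labelled and analysed by capillary electrophoresis. Activity fitted in positive direction, DMSO as negative control.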
# [5] = biological target: Transcriptional activator Myb (Homo sapiens) (UniProt P10242); experiment: ATG_Myb_CIS: Attagene CIS-FACTORIAL HepG2 Assay for human Myeloblastosis (Myb) Proto-Oncogene Transcription Factor (AID 2282986); conditions: HepG2 Attagene CIS-FACTORIAL Myb reporter transcription; actives raise or lower the signal
# In short: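 Transiently transfected HepG2 cells carrying a multiplexed cis-promoter reporter set report endogenous Myb activity after 24 h compound exposure. Reporter mRNA is read by RT-PCR with capillary electrophoresis of fluorescent products, fitted bidirectionally against DMSO.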
# [6] = biological target: Nuclear respiratory factor 1 (Homo sapiens) (UniProt Q16656); experiment: ATG_NRF1_CIS: Attagene CIS-FACTORIAL HepG2 Assay for human Nuclear Respiratory Factor 1 (NRF1) Orphan Gene (AID 2282987); conditions: HepG2 NRF1 cis-element reporter, Attagene multiplex; actives raise or lower the signal
# In short: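 HepG2 cells transiently transfected with multiple cis-regulated reporter units, exposed 24 h. Reporter mRNAs measured by RT-PCR, fluorescent labelling, HpaI digestion and capillary electrophoresis; bidirectional fitting against DMSO.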
# [7] = ATG_NFI_CIS: Attagene CIS-FACTORIAL HepG2 Assay for human Nuclear Factor I (NFI) (AID 2282989); conditions: HepG2 cis-regulatory reporter, NFI response element transcription; actives raise or lower the signal
# In short: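 Cells: human liver HepG2, transiently transfected with promoter-regulated reporter transcription units. Exposure 24 h. Detection: fluorescent RT-PCR products separated by capillary electrophoresis, normalised to DMSO negative control.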
# [8] = biological target: Myc proto-oncogene protein (Homo sapiens) (UniProt P01106); experiment: ATG_Myc_CIS: Attagene CIS-FACTORIAL HepG2 Assay for human Myelocytomatosis (Myc) Proto-Oncogene Transcription Factor (AID 2282990); conditions: HepG2, Attagene cis-reporter transcription factor activity; actives raise or lower the signal
# In short: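 Multiplexed cis-reporter transcription in HepG2 cells after 24 h chemical treatment. Reporter mRNA measured by RT-PCR and capillary electrophoresis fluorescence; activity fitted bidirectionally against DMSO control.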
# [9] = ATG_NF_kB_CIS: Attagene CIS-FACTORIAL HepG2 Assay for human Nuclear Factor Kappa B (NF-kB) (AID 2282991); conditions: HepG2 Attagene cis-factorial NF-kB reporter mRNA; actives raise or lower the signal
# In short: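 HepG2 cells transfected with cis-promoter-driven reporter units, so endogenous transcription factor activity is measured. Reporter mRNA quantified 24 h after dosing by RT-PCR and capillary electrophoresis, with bidirectional fitting against DMSO.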
# [10] = ATG_NRF2_ARE_CIS: Attagene CIS-FACTORIAL HepG2 Assay for human Nuclear Factor Erythroid 2 Related Factor 2 (NFR2) response to Antioxidant Response Elements (ARE) (AID 2282992); conditions: HepG2 Attagene ARE/NRF2 reporter, transcription factor activity; actives raise or lower the signal
# In short: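 HepG2 cells transiently transfected with multiplexed cis-element reporter constructs, 24 h after chemical dosing; reporter mRNA quantified by RT-PCR, fluorescent primer extension, HpaI digestion and capillary electrophoresis. Bidirectional fit relative to DMSO.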
# [11] = ATG_Oct_MLP_CIS: Attagene CIS-FACTORIAL HepG2 Assay for human Octamer-Binding Transcription Factor (Oct) (AID 2282993); conditions: HepG2 Attagene cis-factorial Oct reporter, mRNA; actives raise or lower the signal
# In short: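 HepG2, transient MRTU transfection, cis promoter elements; 24 h dosing; RT-PCR/CE fluorescence read-out of reporter mRNA; fit both directions vs DMSO.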
# [12] = biological target: Cellular tumor antigen p53 (Homo sapiens) (UniProt P04637); experiment: ATG_p53_CIS: Attagene CIS-FACTORIAL HepG2 Assay for human p53 Transcription Factor (AID 2282994); conditions: HepG2 p53 cis-element reporter, Attagene mRNA; actives raise or lower the signal
# In short: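 HepG2 cells transiently transfected with cis-regulated multiple reporter transcription units, dosed 24 h. Reporter mRNA measured by RT-PCR, 6-FAM primer extension, HpaI digestion and capillary electrophoresis; bidirectional fit relative to DMSO.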
# [13] = biological target: Oxysterols receptor LXR-beta (Homo sapiens) (UniProt P55055); experiment: ATG_LXRb_TRANS: Attagene TRANS-FACTORIAL HepG2 Assay for human Liver X Receptor beta (LXRb) (AID 2282981; active = hit-call score of the fitted dose curve at least 0.9, where 1 is the maximum); conditions: HepG2 Attagene TRANS GAL4-LXRb reporter, mRNA
# In short: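 In this TRANS format, exogenous chimeric NR-Gal4 protein activity, not endogenous factors, drives reporter expression in transfected human HepG2 cells. Exposure lasted 24 h; reporter mRNA was read by fluorescent capillary electrophoresis.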
# [14] = ATG_M_32_TRANS: Attagene TRANS-FACTORIAL HepG2 Assay for M32 Transcription Factor (Internal Marker) (AID 2282984; active = hit-call score of the fitted dose curve at least 0.9, where 1 is the maximum;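 also: transcript level of a background control reporter unit measured by RT-PCR and capillary electrophoresis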); conditions: HepG2 Attagene TRANS M32 internal marker reporter
# In short: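 Human hepatoma HepG2, transient MRTU transfection, 24 h treatment. RNA → RT-PCR → fluorescent primer extension → HpaI digest (2 h, 37 C) → CE. Positive-direction fit vs DMSO.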
# [15] = BSK_3C_TissueFactor: BioMAP Diversity Plus: 3C Assay for Tissue Factor Biomarker Activity (AID 2282997); conditions: BioMAP 3C HUVEC, tissue factor biomarker readout; actives raise or lower the signal
# In short: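 Endothelial monolayers (human umbilical vein, primary) are dosed, incubated 24 h, and assayed for Tissue Factor by ELISA; DMSO serves as negative control for bidirectional fitting.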
# [16] = BSK_3C_uPAR: BioMAP Diversity Plus: 3C Assay for Urokinase-type plasminogen activator receptor (uPAR) Biomarker Activity (AID 2282998); conditions: BioMAP 3C HUVEC, uPAR biomarker ELISA; actives raise or lower the signal
# In short: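 A multiplexed primary-cell system built on human umbilical vein endothelium was used, with chemical present for 24 h before reading. Cell-surface uPAR was detected by ELISA; signal change in either direction counted against DMSO.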
# [17] = BSK_3C_VCAM1: BioMAP Diversity Plus: 3C Assay for Vascular cell adhesion molecule 1 (VCAM1) Biomarker Activity (AID 2282999); conditions: BioMAP 3C HUVEC, VCAM1 ELISA, cytokine-stimulated; actives raise or lower the signal
# In short: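 Human umbilical vein endothelial cells were dosed with compound for 24 h, after which cell-surface VCAM-1 was quantified by ELISA. Bidirectional curve fitting used DMSO as negative control and activity baseline.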
# [18] = BSK_4H_Eotaxin3: BioMAP Diversity Plus: 4H Assay for Eotaxin 3 Biomarker Activity (AID 2283000); conditions: primary human endothelial cells (HUVEC); actives raise or lower the signal;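 as to outcome: CCL26 protein level quantified by ELISA in parallel with SRB cytotoxicity check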
# In short: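 ELISA quantitation of CCL26 (Eotaxin-3) protein from chemically dosed human vascular endothelial cells at 24 h; increases and decreases both scored relative to DMSO-treated baseline.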
# [19] = biological target: Bile acid receptor (Homo sapiens) (UniProt Q96RI1); experiment: ATG_FXR_TRANS: Attagene TRANS-FACTORIAL HepG2 Assay for Farnesoid X Receptor (FXR) (AID 2282979; active = hit-call score of the fitted dose curve at least 0.9, where 1 is the maximum;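 also: hits raise reporter mRNA above DMSO so AC50 marks FXR activation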); conditions: HepG2 Attagene TRANS FXR-GAL4 reporter transcription
# In short: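 After 24 h chemical treatment of transfected HepG2 cells, GAL4-UAS reporter transcripts driven by an exogenous FXR-GAL4 fusion were measured by RT-PCR and capillary electrophoresis. Increases over DMSO were fitted.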
# [20] = biological target: Oxysterols receptor LXR-alpha (Homo sapiens) (UniProt Q13133); experiment: ATG_LXRa_TRANS: Attagene TRANS-FACTORIAL HepG2 Assay for human Liver X Receptor alpha (LXRa) (AID 2282980; active = hit-call score of the fitted dose curve at least 0.9, where 1 is the maximum); conditions: HepG2 Attagene TRANS reporter, LXRa transactivation
# In short: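 In this multiplexed TRANS system, compounds act on HepG2 cells carrying GAL4-UAS reporter units and a receptor-GAL4 fusion for 24 h. Induced reporter RNA is amplified, fluorescently labelled and sized by capillary electrophoresis, with DMSO as baseline.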
# Sequence of Transcriptional activator Myb (Homo sapiens) (P10242 whole entry, looked up): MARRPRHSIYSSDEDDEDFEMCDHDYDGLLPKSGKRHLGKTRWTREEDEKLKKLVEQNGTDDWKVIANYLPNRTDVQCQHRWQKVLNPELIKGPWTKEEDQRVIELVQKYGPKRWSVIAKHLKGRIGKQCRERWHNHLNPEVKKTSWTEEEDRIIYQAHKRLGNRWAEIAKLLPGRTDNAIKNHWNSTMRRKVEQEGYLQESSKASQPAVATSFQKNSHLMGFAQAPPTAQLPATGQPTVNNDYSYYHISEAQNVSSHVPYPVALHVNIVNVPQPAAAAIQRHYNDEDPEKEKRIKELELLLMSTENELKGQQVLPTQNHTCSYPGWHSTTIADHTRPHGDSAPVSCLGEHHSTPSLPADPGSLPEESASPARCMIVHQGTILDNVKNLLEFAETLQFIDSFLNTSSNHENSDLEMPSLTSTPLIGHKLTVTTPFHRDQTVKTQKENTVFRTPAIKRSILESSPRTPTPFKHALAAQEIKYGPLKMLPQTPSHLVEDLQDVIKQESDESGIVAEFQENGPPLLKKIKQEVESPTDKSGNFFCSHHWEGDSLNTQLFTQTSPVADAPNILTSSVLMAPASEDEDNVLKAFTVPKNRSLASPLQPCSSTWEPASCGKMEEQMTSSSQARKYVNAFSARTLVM
# Sequence of Glucocorticoid receptor (Homo sapiens) (P04150 whole entry, looked up, the tested form may be a part): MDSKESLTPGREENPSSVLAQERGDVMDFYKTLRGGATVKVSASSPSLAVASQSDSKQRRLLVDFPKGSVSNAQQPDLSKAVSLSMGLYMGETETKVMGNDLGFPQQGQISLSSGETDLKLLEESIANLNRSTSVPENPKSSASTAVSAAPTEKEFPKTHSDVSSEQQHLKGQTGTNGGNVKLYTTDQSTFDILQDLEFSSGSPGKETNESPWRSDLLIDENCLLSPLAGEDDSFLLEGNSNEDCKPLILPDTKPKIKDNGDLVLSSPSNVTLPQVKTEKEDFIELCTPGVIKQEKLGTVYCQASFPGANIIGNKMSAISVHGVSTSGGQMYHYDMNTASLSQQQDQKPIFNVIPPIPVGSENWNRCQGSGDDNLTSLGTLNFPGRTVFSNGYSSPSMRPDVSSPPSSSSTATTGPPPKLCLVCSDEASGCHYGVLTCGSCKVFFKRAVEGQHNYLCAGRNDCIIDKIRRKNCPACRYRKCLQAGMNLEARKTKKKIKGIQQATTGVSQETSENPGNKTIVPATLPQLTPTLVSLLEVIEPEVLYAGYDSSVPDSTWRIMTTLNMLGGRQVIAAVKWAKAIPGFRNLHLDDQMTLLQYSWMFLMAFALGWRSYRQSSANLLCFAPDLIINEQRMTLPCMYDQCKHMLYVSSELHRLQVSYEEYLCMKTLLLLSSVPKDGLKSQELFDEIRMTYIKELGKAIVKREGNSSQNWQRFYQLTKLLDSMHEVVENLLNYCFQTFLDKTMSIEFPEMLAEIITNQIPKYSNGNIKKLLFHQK
# Sequence of Nuclear respiratory factor 1 (Homo sapiens) (Q16656 whole entry, looked up): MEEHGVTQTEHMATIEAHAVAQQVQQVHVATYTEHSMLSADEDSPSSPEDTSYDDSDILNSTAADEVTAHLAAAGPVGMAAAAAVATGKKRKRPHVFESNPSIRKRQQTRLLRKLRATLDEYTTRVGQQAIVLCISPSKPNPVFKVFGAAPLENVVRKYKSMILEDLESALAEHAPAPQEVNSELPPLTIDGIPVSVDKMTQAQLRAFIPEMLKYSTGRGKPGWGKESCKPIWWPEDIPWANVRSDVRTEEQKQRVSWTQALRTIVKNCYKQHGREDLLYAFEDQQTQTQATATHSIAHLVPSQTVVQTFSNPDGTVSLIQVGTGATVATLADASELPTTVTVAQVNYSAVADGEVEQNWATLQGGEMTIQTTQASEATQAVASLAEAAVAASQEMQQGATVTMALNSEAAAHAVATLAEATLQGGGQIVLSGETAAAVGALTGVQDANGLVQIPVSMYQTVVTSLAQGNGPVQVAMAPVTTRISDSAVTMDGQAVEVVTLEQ
# Sequence of Cellular tumor antigen p53 (Homo sapiens) (P04637 whole entry, looked up): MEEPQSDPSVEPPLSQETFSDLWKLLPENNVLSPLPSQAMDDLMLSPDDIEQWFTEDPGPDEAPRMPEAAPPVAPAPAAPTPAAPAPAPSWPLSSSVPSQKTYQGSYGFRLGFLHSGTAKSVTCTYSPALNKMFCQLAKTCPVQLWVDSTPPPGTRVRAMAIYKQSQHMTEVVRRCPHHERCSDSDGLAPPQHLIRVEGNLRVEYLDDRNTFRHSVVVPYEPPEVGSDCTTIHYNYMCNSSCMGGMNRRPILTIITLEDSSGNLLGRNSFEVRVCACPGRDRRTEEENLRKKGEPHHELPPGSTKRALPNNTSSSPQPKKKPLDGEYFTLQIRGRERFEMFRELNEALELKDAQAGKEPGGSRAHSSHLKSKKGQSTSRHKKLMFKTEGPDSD
# Sequence of Oxysterols receptor LXR-beta (Homo sapiens) (P55055 whole entry, looked up, the tested form may be a part): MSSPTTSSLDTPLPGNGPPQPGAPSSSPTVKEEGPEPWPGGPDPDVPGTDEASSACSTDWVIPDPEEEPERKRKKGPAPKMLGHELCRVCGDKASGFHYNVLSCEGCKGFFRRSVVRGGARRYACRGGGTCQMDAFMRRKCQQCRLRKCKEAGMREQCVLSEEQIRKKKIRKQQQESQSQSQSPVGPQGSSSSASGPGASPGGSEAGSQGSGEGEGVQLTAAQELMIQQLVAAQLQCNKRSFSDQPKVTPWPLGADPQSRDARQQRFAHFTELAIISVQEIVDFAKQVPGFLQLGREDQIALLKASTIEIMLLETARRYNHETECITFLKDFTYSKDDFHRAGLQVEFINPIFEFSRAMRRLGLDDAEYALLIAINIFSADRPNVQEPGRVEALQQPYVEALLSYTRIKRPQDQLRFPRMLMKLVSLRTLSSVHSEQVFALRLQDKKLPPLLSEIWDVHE
# Sequence of Myc proto-oncogene protein (Homo sapiens) (P01106 whole entry, looked up): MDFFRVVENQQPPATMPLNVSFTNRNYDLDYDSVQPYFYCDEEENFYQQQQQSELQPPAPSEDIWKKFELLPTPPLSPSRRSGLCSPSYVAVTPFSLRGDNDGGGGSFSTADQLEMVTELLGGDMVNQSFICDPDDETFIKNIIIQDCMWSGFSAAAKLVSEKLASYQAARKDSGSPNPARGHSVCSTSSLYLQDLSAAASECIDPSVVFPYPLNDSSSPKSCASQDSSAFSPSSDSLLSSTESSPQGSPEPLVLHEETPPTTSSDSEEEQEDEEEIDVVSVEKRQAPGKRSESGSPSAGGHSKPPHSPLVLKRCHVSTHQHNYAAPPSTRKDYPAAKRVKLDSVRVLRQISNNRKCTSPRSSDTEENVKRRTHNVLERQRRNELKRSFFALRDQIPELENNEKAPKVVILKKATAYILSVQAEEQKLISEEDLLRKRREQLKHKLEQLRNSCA
# Sequence of Hepatocyte nuclear factor 4-alpha (Homo sapiens) (P41235 whole entry, looked up, the tested form may be a part): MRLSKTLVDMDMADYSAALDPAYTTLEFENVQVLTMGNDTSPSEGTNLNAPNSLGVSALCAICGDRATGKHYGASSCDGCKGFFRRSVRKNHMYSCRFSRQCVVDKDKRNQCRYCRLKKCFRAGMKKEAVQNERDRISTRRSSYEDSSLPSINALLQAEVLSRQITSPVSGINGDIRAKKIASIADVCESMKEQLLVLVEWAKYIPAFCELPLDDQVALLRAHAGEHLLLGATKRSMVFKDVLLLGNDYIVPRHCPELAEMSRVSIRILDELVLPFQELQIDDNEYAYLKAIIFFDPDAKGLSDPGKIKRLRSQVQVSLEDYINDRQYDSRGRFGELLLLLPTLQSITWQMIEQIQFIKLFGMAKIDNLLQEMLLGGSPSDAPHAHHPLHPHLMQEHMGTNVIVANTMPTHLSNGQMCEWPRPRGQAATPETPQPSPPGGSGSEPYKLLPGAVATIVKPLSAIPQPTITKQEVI
# Sequence of Nuclear receptor subfamily 4 group A member 2 (Homo sapiens) (P43354 whole entry, looked up): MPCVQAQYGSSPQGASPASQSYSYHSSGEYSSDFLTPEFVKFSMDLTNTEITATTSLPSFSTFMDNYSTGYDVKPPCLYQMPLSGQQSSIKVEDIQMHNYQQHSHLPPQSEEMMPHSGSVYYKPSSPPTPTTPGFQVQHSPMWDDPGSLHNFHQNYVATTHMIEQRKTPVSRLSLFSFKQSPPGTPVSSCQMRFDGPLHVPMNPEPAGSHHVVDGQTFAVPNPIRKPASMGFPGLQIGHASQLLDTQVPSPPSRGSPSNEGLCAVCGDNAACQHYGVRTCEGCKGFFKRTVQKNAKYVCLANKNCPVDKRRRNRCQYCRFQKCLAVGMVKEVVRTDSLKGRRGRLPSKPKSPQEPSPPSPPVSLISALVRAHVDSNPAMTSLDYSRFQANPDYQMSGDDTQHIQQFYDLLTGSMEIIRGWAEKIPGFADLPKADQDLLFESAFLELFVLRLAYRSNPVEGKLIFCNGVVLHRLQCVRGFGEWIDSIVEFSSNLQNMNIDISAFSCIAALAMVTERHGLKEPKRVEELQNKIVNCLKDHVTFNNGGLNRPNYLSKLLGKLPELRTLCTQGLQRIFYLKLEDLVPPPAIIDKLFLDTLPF
# Sequence of Bile acid receptor (Homo sapiens) (Q96RI1 whole entry, looked up, the tested form may be a part): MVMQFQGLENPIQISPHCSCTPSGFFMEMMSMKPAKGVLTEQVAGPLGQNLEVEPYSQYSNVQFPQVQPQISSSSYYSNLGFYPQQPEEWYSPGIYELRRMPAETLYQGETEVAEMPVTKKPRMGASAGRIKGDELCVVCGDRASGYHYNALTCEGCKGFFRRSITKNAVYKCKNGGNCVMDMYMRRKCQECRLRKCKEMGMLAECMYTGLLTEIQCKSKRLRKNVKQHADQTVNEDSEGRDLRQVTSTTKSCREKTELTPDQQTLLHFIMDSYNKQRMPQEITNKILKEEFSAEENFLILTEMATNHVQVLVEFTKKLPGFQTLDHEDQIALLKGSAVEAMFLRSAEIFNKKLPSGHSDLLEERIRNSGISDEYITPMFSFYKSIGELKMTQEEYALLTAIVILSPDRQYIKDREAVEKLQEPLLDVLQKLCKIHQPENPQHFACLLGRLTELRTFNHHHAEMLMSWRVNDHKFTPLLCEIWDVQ
structure (smiles),measurement,setting,value
CC(C)Nc1nc(N)nc(Cl)n1,outcome,[1],inactive
same,outcome,[2],inactive
same,outcome,[3],inactive
same,outcome,[4],inactive
same,outcome,[5],inactive
same,outcome,[6],inactive
same,outcome,[7],inactive
same,outcome,[8],inactive
same,outcome,[9],inactive
same,outcome,[10],inactive
same,outcome,[11],inactive
same,outcome,[12],inactive
CCO/C=C1\N=C(c2ccccc2)OC1=O,outcome,[1],inactive
same,outcome,[13],inactive
same,outcome,[2],inactive
same,outcome,[4],inactive
same,outcome,[5],inactive
same,outcome,[6],inactive
same,outcome,[7],inactive
same,outcome,[8],inactive
same,outcome,[9],inactive
same,outcome,[10],inactive
same,outcome,[11],inactive
same,outcome,[12],inactive
C=Cc1ccc(C)cc1,outcome,[1],inactive
same,outcome,[13],inactive
same,outcome,[14],inactive
same,outcome,[5],inactive
same,outcome,[8],inactive
same,outcome,[9],inactive
same,outcome,[10],inactive
same,outcome,[11],inactive
same,outcome,[12],inactive
c1ccc(Oc2ccccc2)cc1,outcome,[1],inactive
same,outcome,[13],inactive
same,outcome,[2],inactive
same,outcome,[5],inactive
same,outcome,[6],inactive
same,outcome,[7],inactive
same,outcome,[8],inactive
same,outcome,[9],inactive
same,outcome,[10],inactive
same,outcome,[11],inactive
same,outcome,[12],inactive
same,AC50,[15],30.7 µM (active)
same,AC50,[16],30.6 µM (active)
same,AC50,[17],30.7 µM (active)
same,AC50,[18],31.5 µM (active)
CCc1ccc(O)cc1,outcome,[1],inactive
same,outcome,[2],inactive
same,outcome,[3],inactive
same,outcome,[14],inactive
same,outcome,[4],inactive
same,outcome,[6],inactive
same,outcome,[7],inactive
same,outcome,[8],inactive
same,outcome,[9],inactive
same,outcome,[10],inactive
same,outcome,[11],inactive
same,outcome,[12],inactive
CN(C)C(=O)Nc1ccc(Oc2ccc(Cl)cc2)cc1,outcome,[1],inactive
same,outcome,[13],inactive
same,outcome,[3],inactive
same,outcome,[14],inactive
same,outcome,[4],inactive
same,outcome,[5],inactive
same,outcome,[6],inactive
same,outcome,[7],inactive
same,outcome,[8],inactive
same,AC50,[10],61.4 µM (active)
same,outcome,[11],inactive
same,outcome,[12],inactive
same,outcome,[15],inactive
same,AC50,[16],2.32 µM (active)
same,outcome,[17],inactive
same,outcome,[18],inactive
N#Cc1ccc(CC(=O)c2cccc(C(F)(F)F)c2)cc1,outcome,[1],inactive
same,outcome,[3],inactive
same,outcome,[14],inactive
same,outcome,[5],inactive
same,AC50,[6],100 µM (active)
same,AC50,[8],158 µM (active)
same,outcome,[9],inactive
same,AC50,[10],13.5 µM (active)
same,outcome,[11],inactive
same,outcome,[12],inactive
c1ccc(CCc2ccccc2)cc1,outcome,[19],inactive
same,outcome,[20],inactive
same,outcome,[13],inactive
same,outcome,[2],inactive
same,outcome,[3],inactive
same,outcome,[14],inactive
same,outcome,[4],inactive
same,outcome,[5],inactive
same,outcome,[6],inactive
same,outcome,[7],inactive
same,outcome,[8],inactive
same,outcome,[11],inactive
same,outcome,[12],inactive
same,AC50,[15],14.5 µM (active)
same,AC50,[16],36.7 µM (active)
same,AC50,[17],29.8 µM (active)
same,AC50,[18],30.7 µM (active)
CCCC(=O)OC(C)(C)Cc1ccccc1,outcome,[1],inactive
same,outcome,[2],inactive
same,outcome,[14],inactive
same,outcome,[4],inactive
same,outcome,[6],inactive
same,outcome,[8],inactive
same,outcome,[9],inactive
same,AC50,[10],145 µM (active)
same,outcome,[11],inactive
same,outcome,[12],inactive
CCOC(=O)C1OC1c1ccccc1 (centres undefined),outcome,[1],inactive
same,outcome,[3],inactive
same,outcome,[14],inactive
same,outcome,[4],inactive
same,outcome,[5],inactive
same,outcome,[6],inactive
same,outcome,[7],inactive
same,outcome,[8],inactive
same,outcome,[10],inactive
same,outcome,[11],inactive
same,AC50,[12],64.4 µM (active)
